Measured values published in the supplement of paper PMC4466140.

Experiments:
Assay in all cases: SPOT peptide array binding signal intensity (averaged, normalized) (arbitrary units (background-subtracted, floor 0; scale differs between SH3 domains)); higher = stronger binding of the SH3 domain to the peptide
AgAbp1 = target: AgAbp1
Method in brief: (§1)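 Cellulose membranes carried synthetic 15-mer peptides with cysteines swapped for serines. These were incubated overnight at 4°C with 10 μg/ml of GST-fused SH3 domains from four yeast species in TBS-based blocking buffer. Binding signal, detected with anti-GST antibody and quantified in Genespotter, is the normalized, background-subtracted spot intensity averaged over replicates, in arbitrary units specific to each domain.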

AgBbc1 = target: AgBbc1
Method in brief: as §1

AgBem1-D1 = target: AgBem1-D1
Method in brief: as §1

AgBzz1-D1 = target: AgBzz1-D1
Method in brief: as §1

AgBzz1-D2 = target: AgBzz1-D2
Method in brief: as §1

AgCyk3 = target: AgCyk3
Method in brief: as §1

AgFus1 = target: AgFus1
Method in brief: as §1

AgHof1 = target: AgHof1
Method in brief: as §1

AgHse1 = target: AgHse1
Method in brief: as §1

AgLsb1 = target: AgLsb1
Method in brief: as §1

AgLsb4 = target: AgLsb4
Method in brief: as §1

AgMyo5 = target: AgMyo5
Method in brief: as §1

AgNbp2 = target: AgNbp2
Method in brief: as §1

AgRvs167 = target: AgRvs167
Method in brief: as §1

AgSho1 = target: AgSho1
Method in brief: as §1

AgSla1-D1-D2 = target: AgSla1-D1-D2
Method in brief: as §1

AgSla1-D3 = target: AgSla1-D3
Method in brief: as §1

CaAbp1-D1 = target: CaAbp1-D1
Method in brief: as §1

CaAbp1-D2 = target: CaAbp1-D2
Method in brief: as §1

CaBbc1 = target: CaBbc1
Method in brief: as §1

CaBem1-D1 = target: CaBem1-D1
Method in brief: as §1

CaBzz1-D1 = target: CaBzz1-D1
Method in brief: as §1

CaBzz1-D2 = target: CaBzz1-D2
Method in brief: as §1

CaCyk3 = target: CaCyk3
Method in brief: as §1

CaFus1 = target: CaFus1
Method in brief: as §1

CaHof1 = target: CaHof1
Method in brief: as §1

CaHse1 = target: CaHse1
Method in brief: as §1

CaLsb1 = target: CaLsb1
Method in brief: as §1

CaLsb4 = target: CaLsb4
Method in brief: as §1

CaMyo5 = target: CaMyo5
Method in brief: as §1

CaNbp2 = target: CaNbp2
Method in brief: as §1

CaRvs167 = target: CaRvs167
Method in brief: as §1

CaRvs167-3 = target: CaRvs167-3
Method in brief: as §1

CaSho1 = target: CaSho1
Method in brief: as §1

CaSla1-D1-D2 = target: CaSla1-D1-D2
Method in brief: as §1

CaSla1-D3 = target: CaSla1-D3
Method in brief: as §1

ScAbp1 = target: ScAbp1
Method in brief: as §1

B1: unnamed (peptide)
chain: TYNRTAFQIPGDQSI
SPOT peptide array binding signal intensity (AgAbp1): 1
SPOT peptide array binding signal intensity (AgBbc1): ≤ 0
SPOT peptide array binding signal intensity (AgBem1-D1): ≤ 0
SPOT peptide array binding signal intensity (AgBzz1-D1): 60
SPOT peptide array binding signal intensity (AgBzz1-D2): ≤ 0
SPOT peptide array binding signal intensity (AgCyk3): ≤ 0
SPOT peptide array binding signal intensity (AgFus1): 0.5
SPOT peptide array binding signal intensity (AgHof1): 3.5
SPOT peptide array binding signal intensity (AgHse1): ≤ 0
SPOT peptide array binding signal intensity (AgLsb1): 540
SPOT peptide array binding signal intensity (AgLsb4): ≤ 0
SPOT peptide array binding signal intensity (AgMyo5): 2.25
SPOT peptide array binding signal intensity (AgNbp2): ≤ 0
SPOT peptide array binding signal intensity (AgRvs167): 1
SPOT peptide array binding signal intensity (AgSho1): ≤ 0
SPOT peptide array binding signal intensity (AgSla1-D1-D2): ≤ 0
SPOT peptide array binding signal intensity (AgSla1-D3): 1
SPOT peptide array binding signal intensity (CaAbp1-D1): ≤ 0
SPOT peptide array binding signal intensity (CaAbp1-D2): ≤ 0
SPOT peptide array binding signal intensity (CaBbc1): 1
SPOT peptide array binding signal intensity (CaBem1-D1): ≤ 0
SPOT peptide array binding signal intensity (CaBzz1-D1): 60.5
SPOT peptide array binding signal intensity (CaBzz1-D2): 43.5
SPOT peptide array binding signal intensity (CaCyk3): 1
SPOT peptide array binding signal intensity (CaFus1): ≤ 0
SPOT peptide array binding signal intensity (CaHof1): 0.5
SPOT peptide array binding signal intensity (CaHse1): 2.5
SPOT peptide array binding signal intensity (CaLsb1): 207
SPOT peptide array binding signal intensity (CaLsb4): ≤ 0
SPOT peptide array binding signal intensity (CaMyo5): ≤ 0
SPOT peptide array binding signal intensity (CaNbp2): ≤ 0
SPOT peptide array binding signal intensity (CaRvs167): 2.33
SPOT peptide array binding signal intensity (CaRvs167-3): 0.5
SPOT peptide array binding signal intensity (CaSho1): ≤ 0
SPOT peptide array binding signal intensity (CaSla1-D1-D2): ≤ 0
SPOT peptide array binding signal intensity (CaSla1-D3): 1.5
SPOT peptide array binding signal intensity (ScAbp1): ≤ 0
